High-throughput results (PubChem)
This is one part of a sample in which hits are shown more often than they occur.
RORgamma inh: ROR gamma (mouse) transcription inhibition; Drosophila S2 Gal4-RORgamma UAS-luciferase reporter, 20 h; Potency, µM (doses to about 53.6 µM), most hits filed as inhibitors; actives 5.4% (n = 310,000); P51450; also: nearly all actives have a fitted effect of over 60% in size
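Drosophila Schneider cells stably carrying a metallothionein-driven Gal4 DBD–ROR gamma fusion and a UAS-Photinus luciferase reporter were exposed to compound for 1 hr, then induced with copper sulfate (700 uM final) for 20 hr at ambient temperature before luminescence reading.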
ERG Ets-DNA blk: blocks human ERG Ets domain binding to DNA; P11308; fluorescence polarization, His-ERG Ets domain / labelled DNA; Potency, µM (top dose mostly 76.9 µM), actives largely listed as inhibitors; actives 0.028% (n = 370,000); active = well fitted inhibition curve with a large enough effect in the polarisation, with a control signal flat; inconclusive = small, poorly fitted or top-dose-only effect, or effect the other way, or a change in a side signal; inactive = no such curve, though single readings can be large or run the other way; the % refers to the polarisation;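 also: polarization taken with two DNA probes labelled with fluorescein and Texas red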
Target sequence (P11308 whole entry, looked up, the tested form may be a part): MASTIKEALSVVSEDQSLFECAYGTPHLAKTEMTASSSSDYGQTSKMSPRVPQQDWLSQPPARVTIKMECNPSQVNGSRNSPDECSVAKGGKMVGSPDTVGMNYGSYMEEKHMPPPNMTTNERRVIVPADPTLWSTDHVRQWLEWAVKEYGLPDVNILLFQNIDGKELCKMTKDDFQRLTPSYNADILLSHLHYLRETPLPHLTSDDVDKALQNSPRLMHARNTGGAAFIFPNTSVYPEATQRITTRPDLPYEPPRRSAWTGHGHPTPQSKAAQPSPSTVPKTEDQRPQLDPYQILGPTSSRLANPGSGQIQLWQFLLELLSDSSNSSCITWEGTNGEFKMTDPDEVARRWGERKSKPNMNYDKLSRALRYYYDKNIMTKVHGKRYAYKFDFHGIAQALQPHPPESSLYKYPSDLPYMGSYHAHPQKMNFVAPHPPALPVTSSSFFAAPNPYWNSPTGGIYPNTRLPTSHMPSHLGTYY
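His-tagged ERG Ets domain (1 uM in the protein solution; 300mM KCl, 50mM Tris-HCl, 1mM EDTA, 1mM DTT, pH 7.5) received compound, then a probe mix of 5 nM fluorescein-DNA and 100nM Texas-615-DNA. Fluorescence polarization was read for both dyes.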
Gal4-VP16 FLuc: counter-screen for ROR gamma inhibitors: Gal4-VP16 reporter; Drosophila S2 Gal4-VP16 UAS-luciferase, luminescence, 20 h; Potency, µM (doses to about 53.6 µM), usual class: inhibitors; actives 3.5% (n = 310,000);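 also: Gal4-VP16 expression switched on by copper sulfate through the metallothionein promoter; nearly all actives have a fitted effect of over 50% in size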
Giardia kill: Giardia lamblia killing | Giardia lamblia trophozoite viability | activity change, % at 7.66 µM, hits read low | actives 0.15% (n = 340,000); in the data active = activity change below about -80%; inconclusive = between about -30% and that limit;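 also: parasites exposed to compound for two days anaerobically before the ATP read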
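Anaerobic 48 hrs incubation at 37 deg C of 100 trophozoites/well with test compounds; ATPLite 1-Step luminescence, 15-30 min RT, reports cellular ATP as viability.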
Integrin act MD: activators of alpha7 integrin expression for muscular dystrophy; alpha7betagal myoblasts, beta-gal FDG fluorescence, 48 h; Potency, µM (doses to about 38.3 µM), usual class: activators; actives 0.064% (n = 350,000); also: nearly all actives have a fitted effect of over 60% in size
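alpha7betagal+/- myoblasts (passage 13, 250/well) treated 48 h at 37C with compounds at 1:260 dilution of DMSO stock. Lysed, then beta-galactosidase activity read as FDG fluorescence (ex 480/em 540) after 30 min, with pre-read for autofluorescence.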
Large screens that a line does not name were inactive. Unless noted, calls follow the shape of the dose curve; as a rule, active = well fitted curve in the direction sought with a large enough effect; inconclusive = small, poorly fitted or top-dose-only effect, or another doubt; inactive = no such curve, though single readings can be large; an effect the other way counts as inactive or inconclusive.

Cc1ccn(Cc2n[nH]c(=S)n2Cc2ccccc2)n1	none
CC(=O)C(C(C)=O)c1c(Cl)c(O)c(O)c2c(C(=O)c3ccccc3)coc12	RORgamma inh 15.8µM, Gal4-VP16 FLuc inconclusive
S=C1NC2=C(CCC/C2=C\c2ccc(Cl)cc2)C(c2ccc(Cl)cc2)N1 (centres undefined)	Gal4-VP16 FLuc inconclusive
O=C(N/N=C/C1CC=CCC1)c1ccc(Cl)cc1O (centres undefined)	RORgamma inh 12.6µM, Gal4-VP16 FLuc 10µM
CCNc1ccc(Br)cc(C(=O)/C=C/c2ccc(Cl)cc2Cl)c1=O	RORgamma inh 5µM, Gal4-VP16 FLuc 13µM
CCCCC(=O)NC(c1ccccc1)c1ccc2cccnc2c1O (centres undefined)	RORgamma inh 1.3µM, Gal4-VP16 FLuc 2.5µM
NNC(=O)c1sc2cc(C(F)(F)F)cnc2c1-c1cccs1	RORgamma inh 10µM, Gal4-VP16 FLuc inconclusive
Cc1cccc(-n2c(-c3ccco3)n[nH]c2=S)c1	RORgamma inh 11µM, Gal4-VP16 FLuc inconclusive
CC(C)CN(C(=O)CN1C(=O)NC(c2ccccc2)(c2ccccc2)C1=O)C1CCS(=O)(=O)C1 (centres undefined)	none (no result: RORgamma inh, Gal4-VP16 FLuc)
Cc1cnc(C(=O)Nc2ccccc2F)cn1	none
COc1cc(/C=N/NC(=O)/C(=C/c2ccccc2)CCO)ccc1O	none
CN(C)c1ccc(NC2=C(Cl)C(=O)c3ccccc3C2=O)cc1	RORgamma inh 16µM, Gal4-VP16 FLuc inconclusive
Cc1ccc(NNC(=O)c2cc(C(C)(C)C)nn2Cc2ccccc2)cc1	RORgamma inh inconclusive, Gal4-VP16 FLuc 18µM
COCCNC(=O)C1(C(F)(F)F)C/C(=C/CCO)CCCO1 (centres undefined)	none (no result: ERG Ets-DNA blk, Integrin act MD)
CCc1noc(C)c1C(=O)N1CC(C)SC1=Nc1ccc(Cl)cc1 (centres undefined)	none (no result: RORgamma inh, Gal4-VP16 FLuc)
Cc1ccc2[nH]c(C)c(CCNC(=O)c3c(N)no[n+]3[O-])c2c1	none
COc1cc(/C=N/NC(=O)c2ccc(N)cc2)ccc1OC(=O)c1cccc(C)c1	none
Clc1ccc(/C=N/NC(=Nc2ccccc2)c2ccccn2)c(Cl)c1	RORgamma inh 13µM, Gal4-VP16 FLuc inconclusive
Cc1[nH]c2ccccc2c1/C=N/NC(N)=S	none
CSc1ccc(NC(=O)Nc2cc(C)ccn2)cc1	RORgamma inh 8.9µM, Gal4-VP16 FLuc inconclusive
CN=c1scc(-c2ccccc2F)n1/N=C/c1ccc(O)c(O)c1O	RORgamma inh inconclusive, Giardia kill -103.4
Cc1nn(-c2ccccn2)c2c1C(c1ccccc1Cl)C1=C(N2)c2ccccc2C1=O (centres undefined)	RORgamma inh 2.8µM, Gal4-VP16 FLuc inconclusive
O=S(=O)(c1ccc2c(c1)OCCO2)N1CCN(c2ncnc3sccc23)CC1	RORgamma inh inconclusive, Gal4-VP16 FLuc 11µM
Cc1ccc(Cl)cc1-n1c(CCC(=O)O)ccc1-c1cccs1	none (no result: RORgamma inh, Gal4-VP16 FLuc, Giardia kill, Integrin act MD)
O=C(Nc1ccccc1)C1=C[C@H](c2ccccc2)C[C@H](OCCCCO)O1	none (no result: RORgamma inh, Gal4-VP16 FLuc)
COc1ccc2c(=O)c(-c3nc(C)cs3)coc2c1	RORgamma inh 1.26µM, Gal4-VP16 FLuc 2.24µM, Giardia kill inconclusive
N#Cc1cc2c(nc1SCc1nc3ccccc3[nH]1)CCC2	RORgamma inh 10µM, Gal4-VP16 FLuc 11µM (no result: ERG Ets-DNA blk, Giardia kill, Integrin act MD)
CSc1nc(=O)n2cc(C)ccc2n1	ERG Ets-DNA blk 28µM
COc1ccc2c(c1)CCc1c(C(=O)NCCc3ccc(OC)c(OC)c3)noc1-2	none
O=c1c2cc(Br)ccc2nc(-c2cccc(C(F)(F)F)c2)n1O	RORgamma inh 3.5µM, Gal4-VP16 FLuc 20µM
COc1cccc(/C=N/Nc2nc(C)cc(=O)[nH]2)c1OC	none
COc1cc(OC)c(C(=O)/C=C/c2ccccc2)c(O)c1O	RORgamma inh inconclusive, Gal4-VP16 FLuc 10µM
O=C(COC(=O)COc1ccccc1Cc1ccccc1)Nc1cccnc1Cl	none
CC(C)(C)CC(=O)NC(=S)Nc1ccccc1C(F)(F)F	RORgamma inh 3.2µM, Gal4-VP16 FLuc 20µM
O=C(Nc1ccccn1)c1onc2c1CCCC2	RORgamma inh 6.3µM, Gal4-VP16 FLuc 8.9µM, Giardia kill inconclusive
O=C(Nc1ccc2cn[nH]c2c1)c1c(Cl)cccc1Cl	Integrin act MD inconclusive
COCC(=O)NNS(=O)(=O)c1ccccc1[N+](=O)[O-]	none
CCC(=O)Nc1nc(N)n(-c2ccccc2)n1	none
COc1c(OC(C)=O)ccc(/C=C/c2ccc3cccc(OC)c3n2)c1[N+](=O)[O-]	RORgamma inh inconclusive
CC[C@H]1C(c2cccc(C)c2)=NN(c2ccccc2)[C@@H]1CO	none (no result: ERG Ets-DNA blk, Giardia kill, Integrin act MD)
COc1ccc(NC(=S)N2CCC(C(O)(c3ccccc3)c3ccccc3)CC2)cc1	RORgamma inh inconclusive, Gal4-VP16 FLuc inconclusive
COc1ccc(Cl)cc1C(=O)NNC(=O)CSc1nncn1C	none (no result: RORgamma inh, Gal4-VP16 FLuc)
CC(C)Oc1ccc(C(=O)Nc2nnc(SCC(=O)N3CCOCC3)s2)cc1	RORgamma inh 3.16µM, Gal4-VP16 FLuc 1.78µM, Giardia kill -95.4
CC(=O)CSc1cc(-c2ccccc2)nc2ncnn12	RORgamma inh 2.5µM, Gal4-VP16 FLuc 16µM
S=C(Nc1ccccc1)Nc1ccc(OCc2ccccc2)cc1	RORgamma inh 11µM
C=CCNC(=S)N/N=C/c1ccc(-c2cc(Cl)ccc2Cl)o1	none
COc1ccccc1CN1CC[C@@]2(CCCN(S(=O)(=O)c3ccccc3)C2)C1	none (no result: ERG Ets-DNA blk, Giardia kill, Integrin act MD)
CCCCCC(C)NC(=O)CN1C(=O)NC(C)(c2ccc3ccccc3c2)C1=O (centres undefined)	RORgamma inh 5µM, Gal4-VP16 FLuc 13µM
